Bioassay records as filed in PubChem.
Shown are actives, neighbours in structure and some others; about 31% of the full set was active somewhere.
CYP2C9 act: increases human cytochrome P450 2C9 activity; P11712; recombinant CYP2C9, luciferin-H conversion, luminescence; active compounds read high; factor 1 = untreated enzyme, 0 = blocked; activation factor at 5 µM; 96,000 compounds, 1.4% hits; AID 1024;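 active means activation factor of 2 or more for CYP2C9 at a 5 µM dose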;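 further: 0 = sulfaphenazole-blocked wells and 1 = vehicle-only wells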
Target sequence (P11712 whole entry, looked up): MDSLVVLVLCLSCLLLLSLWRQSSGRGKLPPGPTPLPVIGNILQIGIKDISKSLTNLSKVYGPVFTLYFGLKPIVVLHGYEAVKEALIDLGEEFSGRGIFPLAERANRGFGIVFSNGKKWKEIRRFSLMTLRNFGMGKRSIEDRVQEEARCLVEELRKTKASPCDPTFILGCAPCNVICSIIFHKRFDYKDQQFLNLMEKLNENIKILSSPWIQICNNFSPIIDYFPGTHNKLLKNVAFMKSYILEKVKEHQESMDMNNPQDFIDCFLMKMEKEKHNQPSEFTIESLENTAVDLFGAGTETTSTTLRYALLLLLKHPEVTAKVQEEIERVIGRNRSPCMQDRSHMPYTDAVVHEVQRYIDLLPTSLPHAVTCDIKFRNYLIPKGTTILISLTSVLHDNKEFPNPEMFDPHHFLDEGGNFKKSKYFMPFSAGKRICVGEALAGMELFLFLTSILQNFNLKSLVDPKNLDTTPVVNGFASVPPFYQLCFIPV
CYP2C9 inhib: human CYP2C9 inhibition; P11712; 96,000 compounds, 20% hits; inhibition, % at 5 µM; CYP2C9 Supersomes, luciferin-H conversion, luminescence;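 active means blocking of liver enzyme CYP2C9 beyond about 50% at 5 µM, limit read from the data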
CYP2C19 inh: human CYP2C19 inhibition; 96,000 compounds, 21% hits; inhibition, % at 5 µM; CYP2C19 Supersomes, luciferin-H EGE luminescence, 30 min; P33261;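 active means CYP2C19 inhibition above a set limit at 5 µM in the primary screen, cut at about 50% in these data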;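 further: plate controls were negative control wells for no effect and 2.5 mM tranylcypromine positive control for full effect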
CYP2C19 act: increases human CYP2C19 enzyme activity. AID 1025. 96,000 tested, under 10 active. P33261. recombinant CYP2C19, luciferin-H EGE luminescence; active compounds read high; 0 = fully inhibited enzyme, 1 = untreated enzyme. activation factor at 5 µM;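 active means activation factor of at least 2 at 5 µM in the primary screen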;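 further: 0 = wells with 2.5 mM tranylcypromine and 1 = vehicle-only wells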
Active calls of the source: *.

Screening Clc1ccccc1CSC1=NCCCN1 returned CYP2C9 act 1, CYP2C9 inhib -2, CYP2C19 inh -14 and CYP2C19 act 1.1.
For COc1ccc(N2CCN(c3ncccn3)CC2)cc1 the results were CYP2C9 act 0.8, CYP2C9 inhib 24, CYP2C19 inh 92* and CYP2C19 act 0.1.
For CSCC[C@H](NC(=O)OC(C)(C)C)c1nnc(SCC=C(C)C)o1 the results were CYP2C9 act 0.4, CYP2C9 inhib 57*, CYP2C19 inh 51* and CYP2C19 act 0.5.
For Cc1cc(NC(=O)CCC(=O)N(Cc2cccs2)C(C(=O)NC2CCCC2)c2ccncc2)no1 (stereo not drawn) the results were CYP2C9 act 0.2, CYP2C9 inhib 84*, CYP2C19 inh 69* and CYP2C19 act 0.3.
For Cc1noc(NS(=O)(=O)c2ccc(NC(=O)CSc3n[nH]c(-c4ccccc4)n3)cc2)c1C the results were CYP2C9 act 0.7, CYP2C9 inhib 28, CYP2C19 inh 1 and CYP2C19 act 1.
For Cc1cc(NC(=O)CSc2nc3ccccc3n2CC(=O)N2CCCCC2)no1 the results were CYP2C9 act 0.8, CYP2C9 inhib 25, CYP2C19 inh 34 and CYP2C19 act 0.7.
For CC(=O)c1cccc(NC(=O)CN2C(=O)COc3ccc(Cl)cc32)c1 the results were CYP2C9 act 0.4, CYP2C9 inhib 62*, CYP2C19 inh 38 and CYP2C19 act 0.6.
For Cc1cc(C)n2nc(SCC(=O)Nc3c(C)n(C)n(-c4ccccc4)c3=O)nc2n1 the results were CYP2C9 act 1, CYP2C9 inhib 3, CYP2C19 inh 0 and CYP2C19 act 1.
`CCOc1cc2[nH]c(=O)n(Cc3cccc(OC)c3)c(=O)c2cc1OCC` gave CYP2C9 act 0.9, CYP2C9 inhib 7, CYP2C19 inh -4 and CYP2C19 act 1.
CCN(CC)CCCN1C(=O)c2oc3ccccc3c(=O)c2C1c1cc(OC)ccc1OC (stereo not drawn) was read as CYP2C9 act 1.1, CYP2C9 inhib -8, CYP2C19 inh -13 and CYP2C19 act 1.1.
For O=C(C1CCC1)N(CCc1ccccc1)Cc1nc2ccccc2c(=O)[nH]1 the results were CYP2C9 act 0.1, CYP2C9 inhib 85*, CYP2C19 inh 64* and CYP2C19 act 0.4.
CS(=O)(=O)N(Cc1ccccc1)c1ccccc1C(=O)N1CCN(c2ccccc2)CC1 was read as CYP2C9 act 0.3, CYP2C9 inhib 72*, CYP2C19 inh 94* and CYP2C19 act 0.1.
COc1ccc(-c2nnc(SCC(=O)Nc3nc4ccccc4s3)n2C)cc1 was read as CYP2C9 act 0.7, CYP2C9 inhib 32, CYP2C19 inh 12 and CYP2C19 act 0.9.
COc1ccccc1Cn1nnc2c(=O)[nH]c(C3CCN(C(=O)c4ccccc4Cl)CC3)nc21 was read as CYP2C9 act 0.1, CYP2C9 inhib 94*, CYP2C19 inh 75* and CYP2C19 act 0.2.
CCOCCCn1c(=N)c(C(=O)NCc2ccc3c(c2)OCO3)cc2c(=O)n3ccccc3nc21 was read as CYP2C9 act 0.9, CYP2C9 inhib 13, CYP2C19 inh 5 and CYP2C19 act 0.9.
O=C(OC1CCOC1=O)c1cc(-c2ccc(Cl)cc2)nc2ccccc12 (stereo not drawn) was read as CYP2C9 act 1, CYP2C9 inhib 1, CYP2C19 inh 2 and CYP2C19 act 1.
`O=[N+]([O-])c1cccc(CN(CCO)Cc2ccccc2)c1` gave CYP2C9 act 0.6, CYP2C9 inhib 36, CYP2C19 inh 41 and CYP2C19 act 0.6.
O=c1[nH]c(C2CCCN(S(=O)(=O)c3ccc(F)cc3)C2)nc2c1nnn2Cc1ccccc1 (stereo not drawn) was read as CYP2C9 act 0.8, CYP2C9 inhib 18, CYP2C19 inh 6 and CYP2C19 act 0.9.
O=C(Nc1ccc(Cl)c(Cl)c1)N(Cc1cccnc1)Cc1ccco1 was read as CYP2C9 act 0, CYP2C9 inhib 100*, CYP2C19 inh 99* and CYP2C19 act 0.
COc1cccc(NC(=O)CSc2ccc3nnc(-c4ccncc4)n3n2)c1 was read as CYP2C9 act 0.5, CYP2C9 inhib 50, CYP2C19 inh 12 and CYP2C19 act 0.9.
Cc1cc(NC(=O)c2cccc(S(=O)(=O)N3CCCCCC3)c2)no1 was read as CYP2C9 act 0.7, CYP2C9 inhib 27, CYP2C19 inh 15 and CYP2C19 act 0.8.
Cn1c(=O)c2c(nc(N3CCN(Cc4ccccc4)CC3)n2CCCc2ccccc2)n(C)c1=O was read as CYP2C9 act 0.7, CYP2C9 inhib 31, CYP2C19 inh 68* and CYP2C19 act 0.3.
`CSc1ccc(-c2nnn(Cc3ccc(Br)cc3)n2)cc1` gave CYP2C9 act 0.7, CYP2C9 inhib 30, CYP2C19 inh 75* and CYP2C19 act 0.2.
Screening O=C(NCCOC(=O)c1ccc(C(=O)OCCNC(=O)c2cccnc2)s1)c1cccnc1 returned CYP2C9 act 0.6, CYP2C9 inhib 40, CYP2C19 inh 2 and CYP2C19 act 1.
Screening CSCCC1NC(=O)N(CC(=O)Nc2ccc(N3CCCCC3)cc2)C1=O (stereo not drawn) returned CYP2C9 act 1, CYP2C9 inhib -3, CYP2C19 inh -11 and CYP2C19 act 1.1.
`N#Cc1ccc(OCC(=O)NCCc2ccccn2)cc1` gave CYP2C9 act 1, CYP2C9 inhib 4, CYP2C19 inh -7 and CYP2C19 act 1.1.
For Cn1c(=O)c2c(nc(Oc3ccc(-c4ccccc4)cc3)n2C)n(C)c1=O the results were CYP2C9 act 1, CYP2C9 inhib 5, CYP2C19 inh 1 and CYP2C19 act 1.
For COCCn1c(CN(C)Cc2ccccc2)nc2c1c(=O)n(C)c(=O)n2C the results were CYP2C9 act 0.5, CYP2C9 inhib 47, CYP2C19 inh 11 and CYP2C19 act 0.9.
Screening CN(C)c1ccc(C(c2nnnn2CCOC(=O)Nc2ccc(Cl)cc2)N2CCOCC2)cc1 (stereo not drawn) returned CYP2C9 act 0.1, CYP2C9 inhib 87*, CYP2C19 inh 93* and CYP2C19 act 0.1.
Screening CCC1CCC(C(=O)NC(C(=O)Nc2ccc3c(c2)OCCO3)C(C)C)CC1 (stereo not drawn) returned CYP2C9 act 0.7, CYP2C9 inhib 31, CYP2C19 inh 29 and CYP2C19 act 0.7.
`Cc1ccc(S(=O)(=O)Nc2cc(C(=O)Nc3cc(C)cc(C)c3)ccc2Cl)cc1` gave CYP2C9 act 0.2, CYP2C9 inhib 80*, CYP2C19 inh 57* and CYP2C19 act 0.4.
`O=C(O)c1cc(=O)cc(C(=O)O)[nH]1` gave CYP2C9 act 1.2, CYP2C9 inhib -16, CYP2C19 inh -20 and CYP2C19 act 1.2.
`CCOC(=O)c1c(NC(=O)OC)sc(C(=O)N(C)C)c1C` gave CYP2C9 act 0.5, CYP2C9 inhib 54*, CYP2C19 inh 24 and CYP2C19 act 0.8.
`CS/C(=N\S(=O)(=O)c1ccc(Cl)cc1)c1ccccc1` gave CYP2C9 act 0.1, CYP2C9 inhib 89*, CYP2C19 inh 96* and CYP2C19 act 0.
Screening CCCCNC(=O)c1onc(CSc2ccccc2F)c1C(=O)O returned CYP2C9 act 0.4, CYP2C9 inhib 57*, CYP2C19 inh 0 and CYP2C19 act 1.
